Test results as given in PubChem BioAssay (Tox21).
A number with no mark means an inactive call. Calls of active or inactive are those of the source. Calls follow the shape of the dose curve; as a rule, active = well fitted activation curve with a large enough effect in the repeat runs; inconclusive = weak or mixed curves; inactive = flat fitted curve, though single readings scatter.

assay: Caspase-3/7 induction in CHO-K1 cells by small molecules, qHTS assay (AID 1346980); settings: CHO-K1 caspase-3/7 induction, Caspase-Glo luminescence, 17 h; series mostly up to 92.4 µM; caspase-3/7 activation: at the top concentration; also: nearly all actives have a fitted effect of over 15% in size
Method in brief: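 Wild-type cells were seeded at 1,500 per well and settled 5 hr at 37 C, 5% CO2, then exposed to DMSO-dissolved compounds for 17 hr. Caspase-Glo 3/7 reagent was added, and luminescence was read after 30min at room temperature.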
% is scaled to controls: 0 for no effect and ±100 for the full control effect; potency is read from the fitted curve at half-maximal effect.

Compound	caspase-3/7 activation	Potency
O=c1c(C2CC(c3ccc(-c4ccc(Br)cc4)cc3)Cc3ccccc32)c(O)sc2ccccc12 (stereo unspecified)	0.076% [at 42.5 µM]	–
O=C1C=CC(=O)c2ccccc21	-5.74%	–
S=C(SSC(=S)N1CCCCC1)N1CCCCC1	-3.95% [at 42.5 µM]	–
CCCCOP(=O)(CCCC)OCCCC	0.0314%	–
Nc1ccc([N+](=O)[O-])cc1Cl	-0.696%	–
O=C/C(Cl)=C(/Cl)C(=O)O	–	inactive
O=c1[nH]c2ccccc2n1C1CCN(CCCC(c2ccc(F)cc2)c2ccc(F)cc2)CC1	–	30.6 µM (active)
COc1ccc(OC)c(C=O)c1	2.88%	–
[Cl][Sb]([Cl])[Cl]	1.04%	–
CCCCCCCCCBr	-0.0159%	–
CC(C)(C)C(O)C(Oc1ccc(-c2ccccc2)cc1)n1cncn1 (stereo unspecified)	3.19%	–
CCOCn1c(-c2ccc(Cl)cc2)c(C#N)c(Br)c1C(F)(F)F	1.46%	–
CC1(C)[C@H](C(=O)O[C@H](C#N)c2cccc(Oc3ccccc3)c2)[C@@H]1/C=C(\Cl)C(F)(F)F	–	inactive
Clc1ccc(CCC(Cn2ccnc2)Sc2c(Cl)cccc2Cl)cc1 (stereo unspecified)	0.856% [at 42.5 µM]	–
C[C@@H]1O[C@@H](O[C@H]2C[C@@H](O)[C@]3(CO)[C@H]4[C@H](O)C[C@]5(C)[C@@H](C6=CC(=O)OC6)CC[C@]5(O)[C@@H]4CC[C@]3(O)C2)[C@H](O)[C@H](O)[C@H]1O	–	inactive
CC(C)Oc1cccc(NC(=O)c2ccccc2C(F)(F)F)c1	-2.41%	–
